Nrf2 activator: Nrf2 pathway activation. AREc32 ARE-luciferase reporter (MCF7-derived line), luminescence, 24 h. Potency, µM (doses to about 46.1 µM), for inactives: top-dose activation, actives largely listed as activators. 410,000 tested, 0.31% active. AID 624171; note: % of control where 0% means no effect; nearly all actives have a fitted effect of over 65% in size
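ARE-driven firefly luciferase activity in AREc32 cells measured after a 24 hr compound exposure at 37 deg C, using Steady-Glo reagent and a 30 min room-temperature hold.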
mIDH1 inhibitor: human IDH1 R132H inhibition; 390,000 tested, 0.093% active; AID 602179; IDH1-R132H enzyme, NADPH consumption, diaphorase/resazurin fluorescence; Potency, µM (titrated, usually from 76.6 µM), for inactives: top-dose activity change, negative = inhibition, most hits filed as inhibitors; note: % is set by controls: 0 for no effect and ±100 for the full control effect; nearly all actives have a fitted effect of over 65% in size
Target sequence (O75874 whole entry R132H, stated change not applied): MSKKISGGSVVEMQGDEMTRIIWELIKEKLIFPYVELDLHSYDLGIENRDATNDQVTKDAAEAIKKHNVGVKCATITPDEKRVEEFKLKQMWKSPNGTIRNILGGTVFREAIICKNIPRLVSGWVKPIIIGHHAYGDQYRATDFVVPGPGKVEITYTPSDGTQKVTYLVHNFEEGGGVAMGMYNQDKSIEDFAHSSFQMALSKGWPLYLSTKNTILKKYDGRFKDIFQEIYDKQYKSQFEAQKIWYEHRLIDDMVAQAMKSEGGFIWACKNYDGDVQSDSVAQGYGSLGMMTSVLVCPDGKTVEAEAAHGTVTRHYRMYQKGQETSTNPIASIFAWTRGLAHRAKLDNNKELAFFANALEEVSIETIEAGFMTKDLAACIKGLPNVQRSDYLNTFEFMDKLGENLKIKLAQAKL
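IDH1-R132H (0.5 ug/mL) preincubated 30 min with compound, then NADPH (0.016 mM) and alpha-KG (2 mM) added; 80 min at RT, pH 7.5. Remaining NADPH coupled via diaphorase/resazurin to fluorescence (540/590 nm); concentration-response curves normalized to no-enzyme control.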
ELG1 repair inh: inhibitors of ELG1-dependent DNA repair in HEK293T cells; 330,000 tested, 2.3% active; HEK293T ELG1-luciferase reporter, luminescence, 16 h; DNA damage induced by 5-fluorouridine; Potency, µM (titrated, usually from 46.1 µM), for the others: at the top dose activity change, negative = inhibition, most hits filed as inhibitors; note: % is set by controls: 0 for no effect and ±100 for the full control effect; nearly all actives have a fitted effect of over 55% in size
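Overnight (16 hr) co-exposure of 2,000 cells/well to 5-fluorouridine and compound at 37 °C preceded detection. Luciferase was quantified via ONE-Glo luminescence; loss of signal denotes inhibition.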
A549 tox: counter-screen for Nrf2 inhibitors: cytotoxicity in A549 cells; A549 ARE-Fluc cells, CellTiter-Fluor viability, 18-24 h; Potency, µM (doses to about 46 µM), for inactives: top-dose activity change, negative = cytotoxicity, hits mostly inhibitors; 390,000 tested, 0.16% active; AID 504648; note: % is set by controls: 0 for no effect and ±100 for the full control effect
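A549 ARE_Fluc cells in 5% FBS OPTI-MEM were exposed to compounds in concentration-response for 18-24 h at 37 deg C. Viability was read by CellTiter-Fluor fluorescence (Ex 405/Em 525) after 30 min, before the luciferase read.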
Nrf2 block: blocks Nrf2 signaling. A549 ARE-Fluc reporter, luciferase luminescence, 18-24 h. Potency, µM (series often up to 46 µM), inactives show at the highest dose activity change, negative = inhibition, actives largely listed as inhibitors. 360,000 tested, 2.1% active. AID 504444; note: % is set by controls: 0 for no effect and ±100 for the full control effect; nearly all actives have a fitted effect of over 60% in size
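Cells were seeded and rested 2 h, then exposed to compounds for 18-24 h. CellTiter-Fluor was read first as a viability measure. BugLite was added 15 min before the final luminescent read of ARE-luciferase activity in A549 cells.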
Starred values were filed as active, the others as inactive; ? = inconclusive; · = not tested or not shown. The list is not random: actives were taken first. Their share in the collection is about 3.8%. Calls come from the whole dose curve; as a rule, active = well fitted curve in the direction sought with a large enough effect; inconclusive = small, poorly fitted or top-dose-only effect, or another doubt; inactive = no such curve, though single readings can be large; an effect the other way counts as inactive or inconclusive. Potency is the fitted concentration of half-maximal effect.

SMILES	Nrf2 activator	mIDH1 inhibitor	ELG1 repair inh	A549 tox	Nrf2 block
Cc1ccc(C)c(S(=O)(=O)Nc2ccc(O)c3ccccc23)c1	17%	22%	?	-3%	0%
COc1ccc(S(=O)(=O)c2c(Nc3cccc(C)c3C)sc(C(=O)c3ccccc3)c2N)cc1	-1%	-19%	·	-15%	-7%
CCC(=O)/C=C1/Sc2ccccc2N1CC	0%	7%	-2%	-1%	·
O=C(OCC#CCSc1nnc(-c2cc3ccccc3cc2O)o1)c1ccc(F)cc1	·	·	·	0%	-1%
COc1ccc(-c2csc3ncnc(Sc4nnnn4C)c23)cc1	?	·	?	-3%	-10%
Cc1ccc(C2CC(=O)NC(SCc3ccccc3)=C2C#N)cc1 (stereo not drawn)	2%	8%	-9%	2%	10µM*
O=S(=O)(c1ccccc1)N1CCN(S(=O)(=O)c2ccc3c(c2)OCCO3)CC1	·	·	·	-1%	12%
COc1ccc(Cl)cc1C(=O)OCC(=O)Nc1sccc1C(N)=O	3%	3%	23µM*	1%	4%
COc1ccc(/C=C/C(=O)Nc2cccc(S(=O)(=O)N3CCOCC3)c2)cc1OC	5%	3%	21µM*	3%	?
COC(=O)c1ccc(COc2ccccc2/C=N/Nc2cccc(C(=O)O)c2)cc1	1%	15%	?	-15%	-4%
CCOC(=O)N1CCN(C(=O)CSCC(=O)Nc2nc(-c3ccc(Cl)s3)cs2)CC1	8%	10%	16µM*	-5%	-37%
Nc1ccccc1SCCS(=O)(=O)c1ccc(Cl)cc1	-1%	-6%	-18%	0%	6%
COc1ccc(Cl)cc1NC(=O)CN1C(=O)COc2ccc(S(=O)(=O)NC3CCCC3)cc21	4%	-1%	·	?	-3%
O=c1cc(-c2ccncc2)oc2c1ccc1ccccc12	3%	0%	?	-14%	18µM*
CN(CC(=O)Nc1cccc(S(=O)(=O)N2CCOCC2)c1)CC(=O)Nc1ccc(Cl)c(C(F)(F)F)c1	3%	-2%	13µM*	?	21µM*
COc1cccc(C2CC(=O)Nc3cc4c(cc32)OCCO4)c1OC (stereo not drawn)	-1%	5%	·	-7%	?
COCCn1c(=O)c2c(nc3n2CCCN3CCc2ccccc2)n(C)c1=O	1%	-8%	-12%	3%	-26%
O=C(NCC(=O)N1CCN(C/C=C/c2ccccc2)CC1)c1ccc(OC(F)F)cc1	3%	17%	?	-1%	?
CCN1Cc2cc(OC)ccc2-c2ccccc2S1(=O)=O	-1%	21%	8%	5%	2%
CCOC(=O)N1CCN(C(=O)CCCn2c(=S)[nH]c3ccc(Br)cc3c2=O)CC1	-1%	-2%	23µM*	-11%	?
CN1/C(=C\C=Nc2ccc3ccccc3c2)C(C)(C)c2ccccc21	·	·	13%	·	·
CC1(C)Nc2ccc(O)cc2-c2c1ssc2=S	?	4%	12µM*	-2%	-26%
COc1cccc(/C=C2\SC(=O)N(CC(=O)NC3C=CS(=O)(=O)C3)C2=O)c1 (stereo not drawn)	16µM*	-5%	?	0%	10%
COc1ccc(NC(=O)C(Cc2ccccc2)NS(=O)(=O)c2ccc3c(c2)oc(=O)n3C)c(OC)c1 (stereo not drawn)	0%	-14%	·	-14%	5%
c1nc(N2CCC(N3CCCC3)CC2)c2cc(-c3ccc4c(c3)OCO4)ccc2n1	·	·	·	2%	-2%
CC(C)Nc1nnc(SCC(=O)c2c(N)n(Cc3ccccc3)c(=O)n(C)c2=O)s1	0%	1%	18µM*	-1%	·
COc1ccc(CCNC(=O)c2ccc([N+](=O)[O-])cc2Cl)cc1OC	-1%	3%	·	1%	-16%
Cc1nccc(-c2sc(-c3cccs3)nc2C)n1	13µM*	12%	?	-12%	7%
